Test [1] has as its target Peroxisome proliferator-activated receptor gamma (Homo sapiens) (UniProt P37231). The test can be described thus: qHTS assay for small molecule agonists of peroxisome proliferator-activated receptor gamma signaling (AID 588536; active = well fitted curve in the direction sought with a large enough effect in the signal ratio, with a control signal flat, not every such curve was filed as active; the % refers to the signal ratio;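 also: 0% = DMSO basal wells and 100% = rosiglitazone at 2 µM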). The following applies: HEK293 PPARg-UAS-bla, beta-lactamase ratio, 16 h, percent of rosiglitazone response, DMSO as zero; series mostly up to 76.7 µM. In outline: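 Ratiometric blue/green fluorescence (405 nm excitation; 460 and 530 nm emission) from CCF4-loaded HEK293 reporter cells serves as signal. Exposure to test compounds lasts 16 h at 37 C in medium containing 1% charcoal/dextran-treated serum.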
In general terms: Quantitative high-throughput screening tests each substance at several concentrations.

The target in test [2] is Vitamin D3 receptor (Homo sapiens) (UniProt P11473). In words: qHTS assay for small molecule antagonists of vitamin D receptor signaling (AID 588541; calls by dose curve;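 also: receptor activated by calcitriol during compound treatment; % is scaled to controls: 0 for no effect and ±100 for the full control effect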). The following applies: HEK293T VDR-UAS-bla, beta-lactamase ratio, antagonist mode; series mostly up to 76.7 µM. In outline:
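VDR-UAS-bla HEK293T cells (2000/well, 2% charcoal-stripped FBS) were treated with titrated compounds plus 1-alpha,25-dihydroxyvitamin D3 (50 nM or 3 nM final) for 16 h at 37 C. CCF4 beta-lactamase fluorescence was read; Hill fits gave IC50.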

The target is the same in test [3]. In words: qHTS assay for small molecule agonists of vitamin D receptor signaling (AID 588543; calls by dose curve;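 also: 0% = DMSO basal and 100% = reference agonist control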). The following applies: HEK293T VDR-UAS-bla, beta-lactamase ratio, 16 h; series mostly up to 76.8 µM. In short, it runs like this:
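qHTS in agonist mode: compound titrations stimulate a VDR-driven β-lactamase reporter in HEK293T cells over 16 h at 37 °C. Response normalized to 50 nM 1α,25-dihydroxyvitamin D3 = 100%, DMSO = 0%; Hill fitting gives EC50 and maximal response.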

Test [4] can be described thus: qHTS assay for small molecule agonists of retinoid X receptor alpha signaling (AID 588544; calls by dose curve;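 as to activation: 0% = DMSO basal wells and 100% = reference agonist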). The following applies: HEK293T RXRa-UAS-bla, beta-lactamase reporter, 18 h; 530 nm emission.
The target of test [5] is Retinoic acid receptor RXR-alpha (Homo sapiens) (UniProt P19793). The test is described as above. The following applies: HEK293T RXRa-UAS-bla, beta-lactamase reporter, 18 h; series mostly up to 76.7 µM.
The nature of test [6]: qHTS assay for small molecule antagonists of retinoid X receptor alpha signaling (AID 588546; active = well fitted inhibition curve with a large enough effect in the signal ratio, with a control signal flat, not every such curve was filed as active; the % refers to the signal ratio;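 also: cells stimulated with 9-cis-retinoic acid as agonist; % is scaled to controls: 0 for no effect and ±100 for the full control effect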). The following applies: HEK293T RXRa-UAS-bla, beta-lactamase ratio, antagonist mode; measured here: W530 green channel, cytotoxicity proxy. In short, it runs like this: (§1)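 Beta-lactamase reporter inhibition, read as CCF4 fluorescence ratio (ex 405, em 460/530 nm) after 2 h at RT. HEK293T UAS-bla cells, 2500/well, were stimulated with 9-cis-RA at 500 or 100 nM final alongside test compound for 18 h at 37 C.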

The target of test [7] is Retinoic acid receptor RXR-alpha (Homo sapiens) (UniProt P19793). Described as above. The following applies: HEK293T RXRa-UAS-bla, beta-lactamase ratio, antagonist mode. In outline: as §1
Test [8] concerns the target Thyroid hormone receptor beta (Homo sapiens) (UniProt P10828). In words: qHTS assay for small molecule antagonists of thyroid hormone receptor beta signaling (AID 588547; active = well fitted inhibition curve with a large enough effect in the signal ratio, with a control signal flat, not every such curve was filed as active; the % refers to the signal ratio;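 also: cells stimulated with 0.4 nM T3 agonist during compound exposure; % is scaled to controls: 0 for no effect and ±100 for the full control effect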). The following applies: TR-UAS-bla HEK293, beta-lactamase ratio, antagonist mode, 18 h. In short, it runs like this:
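TR-UAS-bla GripTite HEK293 cells in 2% charcoal/dextran FBS medium were preincubated 4 h at 37 C, given compound (0.59 nM to 92 uM) plus 0.4 nM T3 (final) for 18 h, then CCF4 for 2 h at RT; Hill fit gave IC50.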

In test [9] the target is Voltage-gated inwardly rectifying potassium channel KCNH2 (Homo sapiens) (UniProt Q12809). The test can be described thus: qHTS Assay for Small Molecule Inhibitors of the Human hERG Channel Activity (AID 588834).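 Also: top concentration of the series differs between compounds; % is scaled to controls: 0 for no effect and ±100 for the full control effect; lower thallium flux fluorescence means stronger hERG block; nearly all actives have a fitted effect of over 50% in size.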 The following applies: U2OS BacMam hERG, FluxOR thallium flux fluorescence; series mostly up to 92.2 µM. In short, it runs like this: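 Measured: FluxOR fluorescence after thallium stimulation in U2OS cells transduced with hERG by baculovirus. Compounds pre-incubated around 10 min; medium Opti-MEM with 2% FCS. AC50 from Hill equation.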

Test [10] in a line: qHTS assay for small molecule agonists of the antioxidant response element (ARE) signaling pathway (AID 651741; active = well fitted activation curve with a large enough effect in the signal ratio; the % refers to the signal ratio; also: % of control where 0% means no effect). The following applies: HepG2 ARE-bla reporter, beta-lactamase FRET ratio, 16 h; series mostly up to 96 µM. In outline:
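Compounds in DMSO are pinned onto HepG2 ARE-bla cells (2,000/well) that were preincubated 5 h; plates stay 16 h at 37 C, then beta-lactamase activity is detected with LiveBLAzer B/G substrate by fluorescence.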

The nature of test [11]: qHTS assay for small molecule activators of the p53 signaling pathway (AID 651743; active = well fitted activation curve with a large enough effect in the signal ratio, not every such curve was filed as active; the % refers to the signal ratio; also: % of control where 0% means no effect). The following applies: HCT-116 p53RE-bla, beta-lactamase FRET ratio, 16 h; activation: stronger effect = higher value. In outline:
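Cell-based beta-lactamase reporter (p53 response elements, HCT-116 background). After a 5-hour preincubation, cells received compound for 16 hours at 37 C; substrate development ran 2 hours at room temperature.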

The nature of test [12]: qHTS assay for small molecule disruptors of the mitochondrial membrane potential - 1 hr assay (AID 651754; calls by dose curve; also: % is scaled to controls: 0 for no effect and ±100 for the full control effect; nearly all actives have a fitted effect of over 35% in size). The following applies: series mostly up to 92.2 µM. In outline: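 HepG2 cells, attached overnight, were exposed to compound for 1 hr at 37C, then stained 30 min with a potentiometric dye. Ratio of red aggregate (590nm) to green monomer (535nm) fluorescence reports membrane potential; collapse shifts signal toward green.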

The nature of test [13]: qHTS assay for small molecule disruptors of the mitochondrial membrane potential - 5 hr assay (AID 651755; calls by dose curve; also: % is scaled to controls: 0 for no effect and ±100 for the full control effect; nearly all actives have a fitted effect of over 40% in size). The following applies: JC-1-type ratio dye; series mostly up to 92.2 µM. In short, it runs like this:
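HepG2 cells, attached overnight at 37C, were exposed to compound or DMSO for 5 hr at 37C, 5% CO2. Mito-MPS dye was then added for 30 min, and fluorescence read at 490/535 nm (monomers) and 540/590 nm (aggregates).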

Test [14] deals with Tumor necrosis factor (Homo sapiens) (UniProt P01375). The test can be described thus: qHTS assay to identify small molecules that stimulate Tumor Necrosis Factor-alpha (TNF-alpha) secretion (AID 651757; active = well fitted curve in the direction sought with a large enough effect in the signal ratio; the % refers to the signal ratio; also: 0% is about no effect). The following applies: Human cells, HTRF 665/615 ratio; series mostly up to 92.2 µM. In outline:
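THP-1 cells (3000/well) exposed to compounds 17 hrs at 37 C. Secreted TNF-alpha detected by HTRF with cryptate- and XL665-labeled anti-TNF-alpha antibodies after 3 hr at room temperature.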

A short description of test [15]: qHTS assay for environmental chemicals that activate the Aryl hydrocarbon Receptor (AhR) signaling pathway (AID 651777). Also: % of control where 0% means no effect; nearly all actives have a fitted effect of over 15% in size. The following applies: 1A2-DRE human hepatoma cells, luciferase, 24 h; activation: stronger effect = higher value. In outline:
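Quantitative HTS in stably transfected human liver-derived cells whose luciferase gene sits downstream of the CYP1A2 promoter and dioxin response element. After 24 hr exposure at 37 C, One-Glo luminescence was measured.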

Test [16] has as its target Peroxisome proliferator-activated receptor alpha (Homo sapiens) (UniProt Q07869). In words: qHTS assay for small molecule agonists of the peroxisome proliferator-activated receptor alpha (PPARalpha) signaling pathway (AID 651778). Also: % of control where 0% means no effect. The following applies: PathHunter PPARalpha complementation, chemiluminescence, 6 h; stronger effect = higher value. In outline: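 Cells plated at 2,000/well and held overnight at 37 C, 5% CO2, then compound added by pin tool for 6 hr; after PathHunter detection reagent and 60 min at room temperature, chemiluminescence from enzyme complementation was read.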

Test [17] deals with Nuclear receptor ROR-gamma (Homo sapiens) (UniProt P51449). In words: qHTS assay for small molecule antagonists of the retinoid-related orphan receptor gamma (ROR-gamma) signaling pathway (AID 651802).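 Also: luciferase reporter luminescence driven by ROR response element; % is scaled to controls: 0 for no effect and ±100 for the full control effect; nearly all actives have a fitted effect of over 60% in size.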 The following applies: ROR-gamma antagonist cell reporter assay; series mostly up to 92.2 µM. In short, it runs like this:
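CHO cells with TET-inducible ROR-gamma and RORE-luciferase reporter, dosed then doxycycline-induced. After 16 h at 37C, One-Glo luminescence read; decreased signal indicates antagonism.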

Test [18] can be described thus: qHTS assay for small molecule agonists of the antioxidant response element (ARE) signaling pathway measured by Nrf2-dependant transcriptional activity (AID 720636; active = well fitted curve in the direction sought with a large enough effect in the repeat runs; an effect the other way counts as inactive or inconclusive; also: % of control where 0% means no effect). The following applies: ARE-luc HepG2, Nrf2 luciferase reporter, 16 h; series mostly up to 92.4 µM. In short, it runs like this: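 Quantitative HTS format in HepG2 cells stably expressing an ARE-luciferase reporter; 16 hr compound treatment at 37 C, luciferase signal detected with ONE-Glo.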

A short description of test [19]: qHTS assay for small molecule antagonists of the retinoid-related orphan receptor gamma (ROR-gamma) signaling pathway - cell viability counter screen (AID 720652; active = well fitted curve in the direction sought with a large enough effect in the repeat runs; an effect the other way counts as inactive or inconclusive;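 also: compound exposure lasted 16 hr before ATP read; % is scaled to controls: 0 for no effect and ±100 for the full control effect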). The following applies: RORgamma reporter cell line viability counter screen; series mostly up to 92.2 µM. In outline: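 CHO cells carrying TET-inducible ROR and RORE-luciferase reporter, plated 5 hr, then dosed with compound plus doxycycline. After 16 hr at 37 C, viability read as intracellular ATP by CellTiter-Glo luminescence.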

Test [20] in a line: qHTS assay for small molecule agonists of the antioxidant response element (ARE) signaling pathway measured by Nrf2-dependant transcriptional activity - cell viability counter screen (AID 720653; active = well fitted curve in the direction sought with a large enough effect in the repeat runs; an effect the other way counts as inactive or inconclusive; also: % is scaled to controls: 0 for no effect and ±100 for the full control effect). The following applies: ARE-bla HepG2 viability, CellTiter-Glo ATP luminescence, 16 h; stronger effect = lower value. In outline: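 ARE-bla HepG2 cells (2,000/well) rested 5 hrs at 37C/5% CO2, then exposed to compounds in DMSO for 16 hrs. Viability was read in the same wells as intracellular ATP by luminescence, 30 min at room temperature after reagent addition.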

Test [21] is described as follows: qHTS assay for cell viability of HEK293 cells (AID 743288). Also: % is scaled to controls: 0 for no effect and ±100 for the full control effect; nearly all actives have a fitted effect of over 50% in size. The following applies: ATP luminescence (CellTiter-Glo), 18 h; max response: stronger effect = lower value. In short, it runs like this:
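The Tox21 protocol used parental HEK293 cells treated for 18 h at 37 C with compounds delivered by pintool; ATP-coupled luminescence after 30 min at room temperature gave viability.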

Test [22] is described as follows: qHTS assay for cell viability of the p53RE-bla HCT-116 cell line (AID 743292). Also: % is scaled to controls: 0 for no effect and ±100 for the full control effect; nearly all actives have a fitted effect of over 55% in size. The following applies: p53RE-bla HCT-116 viability, ATP luminescence, 16 h; series mostly up to 95 µM. In short, it runs like this:
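Viability of compound-treated p53RE-bla HCT-116 cells is taken from ATP-dependent luciferase luminescence. Treatment lasts 16 h at 37 C after a 5 h settling period; detection follows 30 min at room temperature.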

Test [23] has as its target Nuclear receptor subfamily 1 group I member 2 (Rattus norvegicus) (UniProt Q9R1A7). In words: qHTS assay for small molecule activators of the rat pregnane X receptor (rPXR) signaling pathway (AID 651751; call rule not given here; also: 0% is about no effect). The following applies: rPXR reporter cells, luciferase (One-Glo), 24 h.
Test [24] is described as follows: qHTS assay for small molecule activators of the human pregnane X receptor (PXR) signaling pathway (AID 720659; call rule not given here; also: 0% is about no effect). The following applies: DPX-2 HepG2 CYP3A4-luciferase, 24 h; series mostly up to 92.3 µM.

From PubChem BioAssay (NCATS) come the findings set out here.

“And” between values parts separate entries of the source, which are not always exact repeats. Equal entries are not always repeated. Results filed as inconclusive are left out. The source made the active and inactive calls. Unless noted, calls follow the shape of the dose curve; as a rule, active = well fitted curve in the direction sought with a large enough effect; inconclusive = small, poorly fitted or top-dose-only effect, or another doubt; inactive = no such curve, though single readings can be large; an effect the other way counts as inactive or inconclusive.

Sequence of Retinoic acid receptor RXR-alpha (Homo sapiens) (P19793 whole entry, looked up): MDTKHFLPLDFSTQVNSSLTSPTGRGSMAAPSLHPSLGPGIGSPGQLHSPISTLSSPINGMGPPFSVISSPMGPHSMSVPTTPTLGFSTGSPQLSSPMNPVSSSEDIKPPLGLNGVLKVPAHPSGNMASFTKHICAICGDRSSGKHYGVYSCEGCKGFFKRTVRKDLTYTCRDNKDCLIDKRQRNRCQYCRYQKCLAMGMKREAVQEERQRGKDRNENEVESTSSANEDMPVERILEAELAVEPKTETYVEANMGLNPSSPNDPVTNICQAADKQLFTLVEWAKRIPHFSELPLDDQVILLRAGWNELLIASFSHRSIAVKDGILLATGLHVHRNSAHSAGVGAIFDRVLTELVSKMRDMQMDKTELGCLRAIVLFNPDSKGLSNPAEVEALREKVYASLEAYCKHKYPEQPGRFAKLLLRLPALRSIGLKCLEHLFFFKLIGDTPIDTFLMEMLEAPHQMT
Sequence of Vitamin D3 receptor (Homo sapiens) (P11473 whole entry, looked up): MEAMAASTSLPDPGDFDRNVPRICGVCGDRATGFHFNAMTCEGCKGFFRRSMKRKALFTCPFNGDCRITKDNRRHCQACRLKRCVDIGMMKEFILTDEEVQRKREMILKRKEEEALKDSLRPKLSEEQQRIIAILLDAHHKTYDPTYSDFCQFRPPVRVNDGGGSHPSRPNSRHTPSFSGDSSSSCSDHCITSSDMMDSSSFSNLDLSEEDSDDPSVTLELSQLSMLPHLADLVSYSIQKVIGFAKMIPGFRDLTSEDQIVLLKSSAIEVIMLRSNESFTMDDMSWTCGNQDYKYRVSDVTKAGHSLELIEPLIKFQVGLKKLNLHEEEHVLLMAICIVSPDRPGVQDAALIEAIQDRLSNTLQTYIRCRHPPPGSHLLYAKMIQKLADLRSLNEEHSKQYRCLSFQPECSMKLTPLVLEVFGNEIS
Sequence of Nuclear receptor subfamily 1 group I member 2 (Rattus norvegicus) (Q9R1A7 whole entry, looked up): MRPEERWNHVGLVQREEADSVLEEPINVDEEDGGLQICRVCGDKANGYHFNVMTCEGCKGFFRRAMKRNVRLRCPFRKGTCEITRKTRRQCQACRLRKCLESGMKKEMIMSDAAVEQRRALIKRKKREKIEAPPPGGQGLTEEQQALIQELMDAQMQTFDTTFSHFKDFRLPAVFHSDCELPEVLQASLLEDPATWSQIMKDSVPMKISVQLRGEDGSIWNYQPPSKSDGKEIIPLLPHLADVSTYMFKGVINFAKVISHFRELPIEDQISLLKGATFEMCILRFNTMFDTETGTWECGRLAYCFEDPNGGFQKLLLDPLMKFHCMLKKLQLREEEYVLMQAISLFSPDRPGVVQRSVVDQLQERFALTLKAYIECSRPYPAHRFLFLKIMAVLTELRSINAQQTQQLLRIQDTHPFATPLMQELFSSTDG
Sequence of Thyroid hormone receptor beta (Homo sapiens) (P10828 whole entry, looked up): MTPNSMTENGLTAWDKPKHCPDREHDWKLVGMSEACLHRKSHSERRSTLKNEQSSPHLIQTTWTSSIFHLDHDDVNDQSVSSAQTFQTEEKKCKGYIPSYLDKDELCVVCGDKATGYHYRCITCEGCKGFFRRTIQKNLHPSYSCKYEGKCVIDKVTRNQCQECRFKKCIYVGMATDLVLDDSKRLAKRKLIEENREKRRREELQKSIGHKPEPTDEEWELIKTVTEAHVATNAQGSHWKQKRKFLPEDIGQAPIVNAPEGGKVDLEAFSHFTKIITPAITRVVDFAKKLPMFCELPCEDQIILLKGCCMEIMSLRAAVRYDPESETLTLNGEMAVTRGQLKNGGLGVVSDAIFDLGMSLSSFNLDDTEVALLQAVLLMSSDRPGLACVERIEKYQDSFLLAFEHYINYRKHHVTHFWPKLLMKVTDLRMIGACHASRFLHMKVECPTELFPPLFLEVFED
Sequence of Peroxisome proliferator-activated receptor gamma (Homo sapiens) (P37231 whole entry, looked up): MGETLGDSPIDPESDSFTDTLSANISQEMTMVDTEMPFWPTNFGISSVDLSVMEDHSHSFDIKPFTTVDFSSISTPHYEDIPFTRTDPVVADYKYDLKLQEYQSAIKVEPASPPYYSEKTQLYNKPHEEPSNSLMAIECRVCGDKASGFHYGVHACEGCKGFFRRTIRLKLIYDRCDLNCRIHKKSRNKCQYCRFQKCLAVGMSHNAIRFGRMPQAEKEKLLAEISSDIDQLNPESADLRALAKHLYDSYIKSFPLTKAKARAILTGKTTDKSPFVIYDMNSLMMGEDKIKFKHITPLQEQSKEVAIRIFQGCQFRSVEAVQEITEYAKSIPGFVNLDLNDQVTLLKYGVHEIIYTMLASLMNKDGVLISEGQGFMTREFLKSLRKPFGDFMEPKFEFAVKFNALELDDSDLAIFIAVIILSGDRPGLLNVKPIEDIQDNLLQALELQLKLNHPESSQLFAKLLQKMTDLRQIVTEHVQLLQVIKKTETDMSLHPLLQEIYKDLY
Sequence of Peroxisome proliferator-activated receptor alpha (Homo sapiens) (Q07869 whole entry, looked up): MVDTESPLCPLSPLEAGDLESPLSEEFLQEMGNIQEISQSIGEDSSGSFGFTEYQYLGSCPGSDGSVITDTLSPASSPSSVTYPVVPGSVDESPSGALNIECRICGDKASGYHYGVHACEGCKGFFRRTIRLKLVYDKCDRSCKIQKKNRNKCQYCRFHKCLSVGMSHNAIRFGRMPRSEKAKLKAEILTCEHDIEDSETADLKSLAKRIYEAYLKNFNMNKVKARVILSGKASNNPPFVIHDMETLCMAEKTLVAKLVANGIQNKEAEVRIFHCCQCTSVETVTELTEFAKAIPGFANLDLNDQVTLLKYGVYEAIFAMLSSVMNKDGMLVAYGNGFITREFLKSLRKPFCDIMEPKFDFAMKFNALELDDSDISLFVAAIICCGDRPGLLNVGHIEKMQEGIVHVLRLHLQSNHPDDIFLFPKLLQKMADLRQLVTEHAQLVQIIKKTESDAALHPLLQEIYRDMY
Sequence of Voltage-gated inwardly rectifying potassium channel KCNH2 (Homo sapiens) (Q12809 whole entry, looked up): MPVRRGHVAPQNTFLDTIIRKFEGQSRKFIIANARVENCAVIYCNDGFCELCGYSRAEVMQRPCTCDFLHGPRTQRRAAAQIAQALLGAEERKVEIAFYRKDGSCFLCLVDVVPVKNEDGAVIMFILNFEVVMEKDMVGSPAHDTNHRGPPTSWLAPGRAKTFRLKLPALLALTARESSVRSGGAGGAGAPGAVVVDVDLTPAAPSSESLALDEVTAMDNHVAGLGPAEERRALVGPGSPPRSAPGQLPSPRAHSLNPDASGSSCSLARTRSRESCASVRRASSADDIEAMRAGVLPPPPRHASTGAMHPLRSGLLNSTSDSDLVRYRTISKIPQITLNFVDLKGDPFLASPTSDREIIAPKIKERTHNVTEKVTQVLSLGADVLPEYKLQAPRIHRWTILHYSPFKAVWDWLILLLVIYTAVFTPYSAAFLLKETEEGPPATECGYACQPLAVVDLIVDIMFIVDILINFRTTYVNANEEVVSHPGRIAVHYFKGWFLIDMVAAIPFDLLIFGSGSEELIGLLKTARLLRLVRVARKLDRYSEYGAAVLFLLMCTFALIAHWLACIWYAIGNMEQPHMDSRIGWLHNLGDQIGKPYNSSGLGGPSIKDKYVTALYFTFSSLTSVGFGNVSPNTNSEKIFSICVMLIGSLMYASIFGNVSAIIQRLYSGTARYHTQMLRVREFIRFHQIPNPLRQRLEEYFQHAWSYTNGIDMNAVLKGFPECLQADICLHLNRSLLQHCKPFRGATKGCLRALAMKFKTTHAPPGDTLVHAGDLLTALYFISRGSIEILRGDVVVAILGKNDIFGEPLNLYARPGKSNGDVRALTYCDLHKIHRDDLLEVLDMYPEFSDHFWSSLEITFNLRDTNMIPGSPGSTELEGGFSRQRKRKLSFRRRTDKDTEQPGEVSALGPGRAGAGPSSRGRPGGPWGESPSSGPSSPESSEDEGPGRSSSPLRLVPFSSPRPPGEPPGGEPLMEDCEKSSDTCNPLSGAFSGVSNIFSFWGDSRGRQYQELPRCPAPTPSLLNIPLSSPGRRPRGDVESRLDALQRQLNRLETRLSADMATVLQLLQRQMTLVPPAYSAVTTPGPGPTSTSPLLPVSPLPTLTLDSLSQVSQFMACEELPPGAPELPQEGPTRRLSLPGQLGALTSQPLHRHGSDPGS
Sequence of Nuclear receptor ROR-gamma (Homo sapiens) (P51449 whole entry, looked up): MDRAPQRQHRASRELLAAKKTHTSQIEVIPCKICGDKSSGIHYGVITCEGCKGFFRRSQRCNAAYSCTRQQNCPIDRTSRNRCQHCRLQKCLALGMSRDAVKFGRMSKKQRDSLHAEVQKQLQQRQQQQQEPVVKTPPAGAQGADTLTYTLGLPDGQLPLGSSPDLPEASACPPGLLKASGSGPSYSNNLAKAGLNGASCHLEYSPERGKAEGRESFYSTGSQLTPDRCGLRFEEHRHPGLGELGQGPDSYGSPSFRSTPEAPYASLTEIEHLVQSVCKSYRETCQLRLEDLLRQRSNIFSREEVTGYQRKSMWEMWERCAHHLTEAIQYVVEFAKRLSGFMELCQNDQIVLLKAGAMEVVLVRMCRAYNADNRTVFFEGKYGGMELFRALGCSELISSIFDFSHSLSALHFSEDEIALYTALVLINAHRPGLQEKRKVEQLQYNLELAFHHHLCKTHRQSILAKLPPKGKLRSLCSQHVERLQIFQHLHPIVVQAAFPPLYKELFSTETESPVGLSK
Sequence of Tumor necrosis factor (Homo sapiens) (P01375 whole entry, looked up): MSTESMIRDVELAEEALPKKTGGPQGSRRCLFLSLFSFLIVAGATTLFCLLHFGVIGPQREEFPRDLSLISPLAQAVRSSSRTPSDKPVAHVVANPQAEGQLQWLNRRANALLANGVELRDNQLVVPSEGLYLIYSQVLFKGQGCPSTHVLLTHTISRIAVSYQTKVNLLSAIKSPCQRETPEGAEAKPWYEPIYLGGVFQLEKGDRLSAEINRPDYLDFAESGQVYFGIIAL

As to `Oc1ccc(Cl)cc1Cl`, the result in test [1], in test [2], in test [3], in test [14], in test [18] and in [24] was inactive. For the same molecule, the max response in test [4] was 1.97%; in test [6], -7.11% and -14.1%; in test [7], -2.36% (inactive) and -1.51% (inactive); in test [16], 1.17% (inactive) and -0.592% (inactive); in [20], -19.8% (inactive) and -1.01% (inactive); in test [21] it was 3.78% (inactive) and -2.5% (inactive). Moreover, in [23], the max response was 0.337% (inactive) and 1.54% (inactive). Moreover, the Potency entry in test [5], in test [9], in test [10], in test [12], in test [13] and in [17] was “inactive” in each case. The Potency entry in test [19] and in [22] was “inactive” in each case. Further, in [8], the activity change % (negative = inhibition) is 16.9% (inactive) and -6.49% (inactive). Further, the activation was 1.07% (inactive) and -2.53% (inactive) in test [11]; 0.13% (inactive) and 0.875% (inactive) in [15].
